In the library only some 2.4% were active in any assay of this set; here they are far more common.
Pol eta inh: inhibitors of human DNA polymerase eta; recombinant Pol eta, fluorescent DNA replication assay; Potency, µM (doses to about 114 µM), inactives show at the highest dose activity change, negative = inhibition, hits mostly inhibitors; actives 1.2% (n = 390,000); AID 588591; further: on the % scale 0 is the no-effect control and ±100 the full control effect
Target sequence (Q9Y253 whole entry, looked up): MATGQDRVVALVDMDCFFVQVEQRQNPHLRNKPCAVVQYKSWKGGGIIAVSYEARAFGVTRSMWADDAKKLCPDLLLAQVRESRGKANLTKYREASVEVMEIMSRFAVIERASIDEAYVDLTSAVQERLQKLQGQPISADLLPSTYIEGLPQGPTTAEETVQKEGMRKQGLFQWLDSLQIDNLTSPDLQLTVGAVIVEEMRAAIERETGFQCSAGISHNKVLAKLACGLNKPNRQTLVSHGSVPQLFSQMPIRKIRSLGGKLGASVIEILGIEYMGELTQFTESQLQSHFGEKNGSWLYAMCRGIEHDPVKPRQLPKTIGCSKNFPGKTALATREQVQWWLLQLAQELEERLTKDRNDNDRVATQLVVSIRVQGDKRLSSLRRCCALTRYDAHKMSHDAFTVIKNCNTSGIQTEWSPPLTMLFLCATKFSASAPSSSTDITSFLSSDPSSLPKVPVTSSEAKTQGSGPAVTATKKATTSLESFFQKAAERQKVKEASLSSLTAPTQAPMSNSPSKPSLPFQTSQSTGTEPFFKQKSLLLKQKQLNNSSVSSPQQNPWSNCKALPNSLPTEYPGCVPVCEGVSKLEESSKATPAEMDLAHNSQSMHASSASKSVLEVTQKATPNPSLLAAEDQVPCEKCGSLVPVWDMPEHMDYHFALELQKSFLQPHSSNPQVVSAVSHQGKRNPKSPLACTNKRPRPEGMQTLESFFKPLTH
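Fluorescent replication assay: 50 nM final substrate added after a 15 min room-temperature compound preincubation with 10 nM enzyme. Signal taken at 0 min and again at 10 min.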
WRN inhibitor: WRN helicase (human) inhibition | Q14191 | WRN helicase unwinding, fluorescent forked duplex, kinetic | Potency, µM (highest dose often 114 µM), without a hit: at the top dose activity change, negative = inhibition, most hits filed as inhibitors | actives 0.46% (n = 360,000); further: on the % scale 0 is the no-effect control and ±100 the full control effect; nearly all actives have a fitted effect of over 55% in size
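Enzyme (20 nM final) and test compound sit together 15 min at room temperature before substrate addition. Substrate is a single-forked duplex oligonucleotide (100 nM) labelled with fluorophore and quencher, with 2 mM ATP; helicase unwinding raises red fluorescence, read kinetically.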
POLI inh: DNA polymerase iota (human) inhibition. Pol iota fluorescent replication assay, 10 min. Potency, µM (doses to about 115 µM), without a hit: at the top dose activity, negative = inhibition, actives largely listed as inhibitors. actives 1% (n = 390,000). AID 588590
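Fluorescent replication assay read twice, at 0 min and 10 min after adding 50 nM (final) substrate. Enzyme (10 nM) and compounds were first incubated 15 min at room temperature; enzyme-free buffer wells were negative controls.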
Pol kappa inh: DNA polymerase kappa (human) inhibition; Potency, µM (top dose mostly 107 µM), for inactives: at the top dose activity, negative = inhibition, most hits filed as inhibitors; actives 0.53% (n = 400,000); Q9UBT6; purified Pol kappa, fluorescent DNA synthesis assay, 10 min; further: on the % scale 0 is the no-effect control and ±100 the full control effect
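Here, compound and 10 nM enzyme are combined for 15 min at room temperature; adding 50 nM substrate (final) starts DNA synthesis, tracked by fluorescence at 0 and 10 min against buffer-only wells.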
FEN1 inhibitor: human FEN1 inhibition | Potency, µM (highest dose often 114 µM), without a hit: top-dose activity change, negative = inhibition, most hits filed as inhibitors | Recombinant FEN1 flap cleavage, fluorescence, 15 min | P39748 | actives 0.35% (n = 390,000); further: on the % scale 0 is the no-effect control and ±100 the full control effect; nearly all actives have a fitted effect of over 65% in size
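Steps: FEN1 (10 nM) dispensed; compound added by pin tool; 15 min at room temperature; substrate added to 50 nM final; reads at 0 min and 15 min; data normalized and fitted (four-parameter Hill).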
Pol beta inh: blocks human DNA polymerase beta activity. P06746. actives 1.3% (n = 340,000). Pol beta primer extension/strand displacement, fluorescence kinetic. Potency, µM (highest dose often 114 µM), without a hit: at the highest dose activity change, negative = inhibition, hits mostly inhibitors; further: on the % scale 0 is the no-effect control and ±100 the full control effect
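Values derive from four-parameter Hill fits of normalized kinetic data: reads at 0 and 10 min following addition of 50 nM substrate to 10 nM Pol beta preincubated 15 min with compound.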
The depositor's hits bear a star; u = inconclusive; x = no result given; ! = not confirmed by another sample; [ ] = another dose, or the depositor's remark. The call rests on the fitted dose curve; in most records, active means well fitted curve in the direction sought with a large enough effect; inconclusive means small, poorly fitted or top-dose-only effect, or another doubt; inactive means no such curve, though single readings can be large; an effect the other way counts as inactive or inconclusive. Potency means the concentration at half of the fitted maximal effect.

SMILES	Pol eta inh	WRN inhibitor	POLI inh	Pol kappa inh	FEN1 inhibitor	Pol beta inh
O=C(NCc1ccccc1)c1cccc(Br)n1	-2.7%	-2.5%[11.6 µM]	79.4µM*	-4.3%	-13.5%	1.8%
CCc1ccc(NC(=O)c2ccc(NS(=O)(=O)c3c(C)noc3C)cc2)cc1	-3.2%	x	-25.7%	-6.9%	-11.4%	78.2%
Cc1cc(/C=C2/C(=N)N3C(=NC2=O)SN=C3S(C)(=O)=O)c(C)n1-c1ccc(F)cc1	u	-10.6%	-6.9%	u	2.9%	-12.7%
CCCCCCCCCCCCCC[N+](C)(C)Cc1ccccc1	x	x	-0.7%	0.6%[19.4 µM]	-10.5%	x
O=C(c1ccccc1Cl)n1nc(-c2cccnc2)nc1NCc1ccc(F)cc1	-21.3%	x	22.6%	10.6%	-2.8%	13.3%
Cc1c(C(=O)N(C)c2cccc(C(F)(F)F)c2)sc2nc3n(c(=O)c12)CCCCC3	-20.4%	x	u	-5.4%	15.6%	-6.1%
COc1cc(/C=N\NC(=O)c2ccc(Cn3nc([N+](=O)[O-])c(Cl)c3C)o2)ccc1O	-14.2%	-26.2%	-3.9%	-28.2%	u	-6.8%
CCN1CCN(Cc2ccc(NC(=O)c3ccc(C)c(/C=C/c4cnc(Nc5cc(N6CCNCC6)nc(C)n5)cn4)c3)cc2C(F)(F)F)CC1	79.4µM*	20µM*!	u	-34.2%	12.6µM*	11.1%
Cc1sc2nc(SCC(=O)Nc3ccc(S(N)(=O)=O)cc3)[nH]c(=O)c2c1C	u	1.6%[11.6 µM]	u	-15.6%	-14.1%	25.1µM*
NC(=O)c1ccsc1NC(=O)COC(=O)c1cc(=O)[nH]c2ccccc12	39.8µM*	u	u	-16.4%	8.8%	x
O=C(N=Nc1c(O)[nH]c2ccccc12)c1cccc(S(=O)(=O)Nc2ccccc2Cl)c1	-4.4%	-17.2%	3.4%	-10.0%	0.2%	2.5%
CC(C)n1c(=O)[nH]c2ccccc21	-12.3%	-2.5%	18.9%	-5.1%	5.2%	36.0%
COc1cccc(C(=O)NC2CC3CCCC(C2)N3CC(=O)Nc2ccccc2)c1 (configuration not stated)	u	u	u	-5.5%	-11.9%	39.8µM*
Cc1ccc2occ(CC(=O)Nc3nnc(C(C)C)s3)c2c1	-3.2%	x	79.4µM*	16.7%	3.3%	20.0%
Cc1cccc(N=C2NC(=O)/C(=C\c3cccs3)S2)c1	u	-10.4%	-17.9%	-5.9%	-1.5%	7.7%
O=C1/C(=C\c2ccco2)SC(=S)N1C1CCCCC1	x	x	x	x	x	44.7µM*
N#CCCn1c(=O)c(-c2cccs2)nc2cnc(N3CCOCC3)nc21	x	x	x	-5.7%[60.1 µM]	x	x
Cc1cnc2ccccc2c1/C=C/c1ccc(N(C)C)cc1	x	x	23.1%	-7.4%	-22.6%	x
O=C(CSc1nnnn1C1CC1)N1CCN(c2ccc(O)cc2)CC1	u	-1.7%[11.6 µM]	44.7µM*	u	8.9%	x
O=C(CNC(=O)c1cccnc1)c1ccc(F)cc1	x	x	-10.3%	-3.1%	11.0%	x
CC(=O)N1N=C(c2ccc(Cl)cc2)CC1c1ccco1 (configuration not stated)	-1.1%	1.1%	17.0%	-11.5%	-0.2%	0.3%
O=c1c2ccccc2nc2c3ccccc3c(NCc3cccnc3)nn12	1.2%	-5.4%	-10.5%	-12.1%	17.0%	8.4%
CC(=O)Nc1cccc(OCC(=O)Nc2sccc2C(N)=O)c1	u	-1.6%[11.6 µM]	50.1µM*	-30.8%	-17.7%	-0.5%
CC(C)C[C@H](NC(=O)[C@H](CC(C)C)NC(=O)[C@H](CCC(N)=O)NC(=O)[C@H](CO)NC(=O)[C@@H]1CCCN1C(=O)[C@H](CO)NC(=O)[C@H](CO)NC(=O)[C@@H](NC(=O)[C@H](Cc1cnc[nH]1)NC(=O)[C@H](CCC(=O)O)NC(=O)[C@H](Cc1ccc(O)cc1)NC(=O)[C@H](CCCCN)NC(=O)[C@H](CCC(N)=O)NC(=O)[C@H](Cc1ccc(O)cc1)NC(=O)[C@H](CC(=O)O)NC(=O)[C@@H](NC(=O)[C@@H]1CCCN1C(=O)[C@H](CC(=O)O)NC(=O)[C@H](CC(N)=O)NC(=O)[C@H](CC(=O)O)NC(=O)CNC(=O)[C@H](CC(=O)O)NC(=O)[C@@H]1CCCN1C(=O)[C@H](CCC(N)=O)NC(=O)[C@H](Cc1ccc(O)cc1)NC(=O)[C@H](C)NC(=O)[C@H](Cc1c[nH]c2ccccc12)NC(=O)[C@H](Cc1ccccc1)NC(=O)[C@@H](NC(=O)[C@@H](N)CO)[C@@H](C)O)[C@@H](C)O)[C@@H](C)O)C(=O)N[C@@H](C)C(=O)N1CCC[C@H]1C(=O)NCC(=O)N[C@@H](CC(=O)O)C(=O)N[C@@H](Cc1ccc(O)cc1)C(=O)O	x	x	x	14.5%[60.1 µM]	x	x
CCOC(=O)c1c(N)n(-c2ccc(N)cc2)c2nc3ccccc3nc12	-7.1%	-7.5%	79.4µM*	1.9%[60.1 µM]	-24.9%	u
SMILES	Pol eta inh	WRN inhibitor	POLI inh	Pol kappa inh	FEN1 inhibitor	Pol beta inh
Cc1ccc(NC(=O)CN(C)C(=O)Cn2cc(C(F)(F)F)ccc2=O)cc1	-27.0%	-2.9%	-13.4%	-16.8%	1.4%	19.2%[57.1 µM]
Cc1ccc(S(=O)(=O)c2ccc([N+](=O)[O-])o2)cc1	9.3%	14.1µM*	17.8µM*	-12.1%	5.9%	x
COc1ccc(-c2ccc(OC)c(C3C4C=CCCC4(C)C(=O)N3Cc3ccccc3)c2)cc1 (configuration not stated)	x	x	-2.7%	-21.6%	-15.5%	x
O=C1NC(c2ccccc2)=N/C1=C/c1ccco1	-13.5%	-26.8%	5.0%	u	-5.1%	28.2µM*
CCCC(=NCCc1c(C)[nH]c2ccccc12)C1=C(O)CC(c2ccccc2)CC1=O (configuration not stated)	-25.3%	-0.4%	89.1µM*	-6.9%	-3.6%	1.5%
CN(C)c1ccc(C=c2c3cc(O)ccc3n3c2cc(-c2ccccc2)[n+]3C)cc1	u	17.8µM*	50.1µM*	u	7.94µM*	x
O=C(N/N=C/c1coc2ccccc2c1=O)c1ccncc1	-2.8%	-1.9%	35.6%	1.5%	9.3%	23.0%
COc1ccc(/C=N/NC(=O)c2cccc(Br)c2)cc1Cn1cc(Cl)cn1	-5.2%	-16.8%	-17.2%	-0.3%	1.6%	-2.6%
O=c1c(S(=O)(=O)c2ccc(Cl)cc2)cn(Cc2ccccc2)c2ccc(F)cc12	-9.9%	6.1%	56.2%	-0.2%	-1.5%	-17.8%
COc1ccc(CC2=C(O)c3ccccc3C(=O)C2=O)cc1	-17.8%	7.3%	u	-0.7%	-5.9%	23.2%
CCn1cc(C(=O)Nc2ncccc2O)c(=O)c2cc(F)c(N3CCN(C(=O)c4ccco4)CC3)cc21	-2.2%	-2.0%[11.6 µM]	70.8µM*	-28.7%	-3.3%	-19.6%
